Compound activity: PubChem, Broad Institute
The entries come from a sample that favours hits as a whole.
IDE exosite inh: insulin-degrading enzyme (human) exo-site inhibition; P14735; purified IDE, FL-6b probe fluorescence polarization; active compounds read low; z-score at 20 µM; hit rate 6.3% among 17,000; AID 1259349;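 active = z-score of -3 or lower, meaning strong loss of probe binding signal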;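 note: His-tagged human IDE residues 42-1019 made in E. coli with 30 nM FL-6b probe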
Target sequence (P14735 42-1019 limits assumed): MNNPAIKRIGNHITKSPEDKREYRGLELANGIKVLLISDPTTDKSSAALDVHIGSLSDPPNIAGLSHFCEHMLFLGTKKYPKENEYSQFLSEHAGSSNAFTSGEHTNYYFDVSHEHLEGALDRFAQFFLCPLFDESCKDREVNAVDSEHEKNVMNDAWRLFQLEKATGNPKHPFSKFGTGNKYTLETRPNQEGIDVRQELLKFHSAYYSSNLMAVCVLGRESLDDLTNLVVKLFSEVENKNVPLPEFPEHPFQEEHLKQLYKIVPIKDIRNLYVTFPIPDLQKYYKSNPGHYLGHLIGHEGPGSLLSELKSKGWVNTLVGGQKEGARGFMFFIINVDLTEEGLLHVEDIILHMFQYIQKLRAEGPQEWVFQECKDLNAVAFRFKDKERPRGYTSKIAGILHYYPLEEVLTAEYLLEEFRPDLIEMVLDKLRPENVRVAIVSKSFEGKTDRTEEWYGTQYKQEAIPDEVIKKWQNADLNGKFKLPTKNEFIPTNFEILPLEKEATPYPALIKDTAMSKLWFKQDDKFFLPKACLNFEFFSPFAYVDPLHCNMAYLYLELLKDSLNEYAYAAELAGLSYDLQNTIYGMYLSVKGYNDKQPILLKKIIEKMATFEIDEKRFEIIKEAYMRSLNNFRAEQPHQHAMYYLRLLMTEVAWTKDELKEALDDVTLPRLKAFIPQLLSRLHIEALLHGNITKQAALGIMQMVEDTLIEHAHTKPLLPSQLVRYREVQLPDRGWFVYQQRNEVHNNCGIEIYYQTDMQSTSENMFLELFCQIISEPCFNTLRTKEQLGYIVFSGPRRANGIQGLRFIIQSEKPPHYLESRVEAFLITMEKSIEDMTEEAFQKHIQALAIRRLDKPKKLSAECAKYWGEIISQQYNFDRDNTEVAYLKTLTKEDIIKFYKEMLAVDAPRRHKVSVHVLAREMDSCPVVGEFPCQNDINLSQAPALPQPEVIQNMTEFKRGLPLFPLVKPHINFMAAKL
Hits are given with their value; 0 = inactive; ! = not active in a repeat.

SMILES | IDE exosite inh
CN(C)CC(=O)N1CCCCN2[C@H](CO)[C@H](c3ccc(-c4ccccc4)cc3)[C@@H]2C1 | 0
O=C(NC1CCCCC1)N1CC(=O)N2[C@H](C1)[C@H](c1ccc(-c3ccccc3)cc1)[C@@H]2CO | 0
COc1ccccc1-c1ccc(C2[C@@H]3CN(Cc4cccc(F)c4)C[C@H]2N3)cc1 (stereo not given in full) | -3.2
CN1C(=O)c2cc(NS(=O)(=O)c3cccc(F)c3)ccc2OC[C@H]2O[C@H](CC(=O)NCCN3CCCCC3)CC[C@@H]21 | 0
Fc1ccccc1-c1ccc(C2[C@@H]3CN(Cc4ccccc4)C[C@H]2N3)cc1 (stereo not given in full) | 0
O=C(C1CCOCC1)N1CC(=O)N2[C@H](C1)[C@@H](c1ccc(C#CCc3ccccc3)cc1)[C@@H]2CO | 0
O=C(C[C@@H]1C[C@@H]2c3cc(NS(=O)(=O)c4ccc(F)cc4)ccc3O[C@@H]2[C@@H](CO)O1)N1CCc2ccccc2C1 | 0
CCCC#Cc1ccc([C@H]2[C@@H](CO)N3C(=O)CN(C(=O)Nc4ccccc4F)C[C@H]23)cc1 | 0
COc1ccc2c3c([nH]c2c1)[C@@H](CO)N(Cc1nccs1)CC31CN(Cc2ccncc2)C1 | -3.2
OC[C@H]1[C@@H](c2ccc(/C=C/c3ccccc3)cc2)[C@H]2CN(Cc3ccncc3)CCCCN21 | -5.7
COCC(=O)N1CC(=O)N2[C@@H](CO)[C@@H](c3ccc(C#Cc4cccc(OC)c4)cc3)[C@@H]2C1 | -7.04
CN(C)CC(=O)N1CC(=O)N2[C@@H](CO)[C@H](c3ccc(/C=C/c4ccccc4)cc3)[C@@H]2C1 | -4.2
COc1ccccc1CN1C[C@@H]2N[C@H](C1)C2c1ccc(-c2cccc(C#N)c2)cc1 (stereo not given in full) | -4!
CCC(=O)N1CC(=O)N2[C@H](C1)[C@@H](c1ccc(C#Cc3cccnc3)cc1)[C@@H]2CO | 0
O=C(C[C@@H]1C[C@H]2c3cc(NS(=O)(=O)c4ccc(F)cc4)ccc3O[C@H]2[C@@H](CO)O1)NCc1cccnc1 | 0
COc1ccc2c3c([nH]c2c1)[C@H](CO)N(C(C)=O)CC31CCN(C(C)=O)CC1 | 0
COc1cccc(-c2ccc(C3[C@H]4CNC[C@@H]3N4Cc3ccc(F)cc3)cc2)c1 (stereo not given in full) | 0
O=C(CN1CCOCC1)N1CCCCN2[C@@H](CO)[C@@H](c3ccc(-c4ccccc4)cc3)[C@@H]2C1 | 0
O=C(C[C@H]1CC[C@@H]2[C@H](COC[C@@H](O)CN2C(=O)Nc2cccc(F)c2)O1)NCCCN1CCOCC1 | 0
O=C(c1ccc(F)cc1)N1CC(=O)N2[C@H](CO)[C@H](c3ccc(C#CC4CC4)cc3)[C@H]2C1 | 0
CCCNC(=O)N1C[C@@H]2[C@H](c3ccccc31)[C@H](CO)N2C(=O)CN1CCOCC1 | 0
CN(C)C(=O)c1cccc(-c2ccc([C@H]3[C@@H](CO)N(C(=O)C4CC4)[C@H]3C#N)cc2)c1 | 0
Cc1ccccc1-c1ccc([C@H]2[C@@H](CO)N3CCCCN(C(=O)Nc4ccccc4)C[C@H]23)cc1 | -8.8
COc1ccc2c3c(n(C)c2c1)[C@@H](CO)N(C(C)=O)CC31CCN(Cc2ccccc2OC)CC1 | 0
CCN(C[C@@H]1[C@H](c2ccccc2)[C@H](CO)N1C(=O)COC)S(C)(=O)=O | 0
SMILES | IDE exosite inh
O=C(Cc1cccnc1)N1CC(=O)N2[C@@H](CO)[C@@H](c3ccc(C#CC4CC4)cc3)[C@@H]2C1 | 0
C[C@@H]1CCCCO[C@H](CN(C)S(=O)(=O)c2ccc(F)cc2)[C@@H](C)CN([C@H](C)CO)C(=O)c2cc(NC(=O)CCCCCC(=O)Nc3ccccc3N)ccc2O1 | 0
COc1ccccc1-c1ccc([C@@H]2[C@@H](C#N)N(C(=O)c3cccc(F)c3)[C@@H]2CO)cc1 | -13.3
CNC[C@H]1[C@@H](c2ccc(C#CCC3CCCC3)cc2)[C@@H](CO)N1C(=O)C1CCC1 | 0
CN(C)CC(=O)N1CCCCN2[C@H](C1)[C@H](c1ccc(-c3cccnc3)cc1)[C@@H]2CO | 0
Cc1ccc(-c2ccc([C@H]3[C@@H](CO)N4C(=O)CN(C(=O)c5cccnc5)C[C@H]34)cc2)cc1 | -3.1
CCCC#Cc1ccc([C@H]2[C@H]3CN(C(=O)c4ccc(F)cc4)CC(=O)N3[C@H]2CO)cc1 | 0
CN1C(=O)c2cc(NS(=O)(=O)c3cccc(F)c3)ccc2OC[C@H]2O[C@H](CC(=O)N3CCc4ccccc4C3)CC[C@H]21 | 0
CCNC[C@@H]1[C@H](c2ccc(-c3ccc(F)cc3)cc2)[C@H](CO)N1S(C)(=O)=O | 0
CN(C)C(=O)c1ccc(-c2ccccc2[C@H]2[C@@H](CO)N(C(=O)C3CC3)[C@H]2C#N)cc1 | 0
COc1cccc(-c2ccc(C3[C@@H]4CN(Cc5cccc(F)c5)C[C@H]3N4)cc2)c1 (stereo not given in full) | 0
COCC(=O)N1[C@H](CO)[C@@H](c2ccccc2-c2ccccc2)[C@@H]1C#N | 0
COc1cccc(C#Cc2ccc([C@H]3[C@H]4CN(C(=O)Cc5ccccc5)CC(=O)N4[C@H]3CO)cc2)c1 | 0
O=C(Nc1cccc(F)c1)N1CC(=O)N2[C@H](CO)[C@H](c3ccc(-c4ccc(F)cc4)cc3)[C@@H]2C1 | 0
C[C@@H]1CN([C@H](C)CO)C(=O)c2ccccc2-c2ccccc2CO[C@H]1CN(C)C(=O)Nc1ccc(-c2ccccc2)cc1 | 0
Cc1ccccc1-c1ccc([C@H]2[C@H]3CN(C(=O)c4ccncc4)CC(=O)N3[C@H]2CO)cc1 | 0
O=C(Cc1ccccc1)N1CC[C@@H]2[C@H](CO)Nc3ccc(C#Cc4cccc(F)c4)cc3[C@@H]21 | 0
CCCC#Cc1ccc([C@H]2[C@@H](CO)N(C(=O)C3CCCC3)[C@H]2C#N)cc1 | 0
CCCNC(=O)N1CC2(C1)CN(Cc1ccc(F)cc1)[C@H](CO)c1[nH]c3cc(OC)ccc3c12 | 0
CN(C[C@H]1N[C@@H](CO)[C@@H]1c1ccc(-c2cccc(F)c2)cc1)S(C)(=O)=O | 0
COc1ccc2c3c([nH]c2c1)[C@H](CO)N(Cc1nccs1)CC31CCN(C(=O)C2CCCCC2)CC1 | 0
O=C(Nc1ccc(F)cc1)N1CC(=O)N2[C@H](CO)[C@@H](c3ccc(-c4ccccc4)cc3)[C@@H]2C1 | -4.8
COc1cccc(-c2ccc([C@H]3[C@H]4CN(C(=O)c5ccc6c(c5)OCO6)CCCCN4[C@H]3CO)cc2)c1 | 0
Cc1ccccc1-c1ccc([C@H]2[C@@H](CO)N3C(=O)CN(C(=O)c4ccccc4)C[C@@H]23)cc1 | -8.3
CCCNC(=O)N1[C@H](CO)[C@H](c2ccc(-c3ccccc3F)cc2)[C@@H]1C#N | 0
SMILES | IDE exosite inh
O=C(c1cccc(F)c1)N1CCCCN2[C@H](CO)[C@H](c3ccc(/C=C/c4ccccc4)cc3)[C@@H]2C1 | 0
CNC[C@@H]1OCCCC[C@H](C)Oc2ccc(NC(=O)Nc3ccc(OC)cc3)cc2C(=O)N([C@@H](C)CO)C[C@@H]1C | 0
CN(C)C(=O)c1cccc(-c2ccc([C@@H]3[C@@H](C#N)N(C(=O)C4CCC4)[C@@H]3CO)cc2)c1 | -4.23
O=S(=O)(c1ccc(F)cc1)N1CCCCN2[C@H](CO)[C@H](c3ccc(-c4cncnc4)cc3)[C@@H]2C1 | 0
COc1ccc(NC(=O)N(C)C[C@H]2OCCCC[C@H](C)Oc3ccc(NC(=O)c4ccncc4)cc3C(=O)N([C@@H](C)CO)C[C@H]2C)cc1 | 0
CC(C)CC#Cc1ccc([C@@H]2[C@@H](CO)N3CCCCN(S(=O)(=O)Cc4ccccc4)C[C@@H]23)cc1 | 0
